We go through 15 molecules from PubChem BioAssay (NCI).

This is part of a sample that, as a whole, favours compounds with a hit. Of some 83,000 tested, about 20% had one in any assay.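 Assay: single dose, 48 h. Readout: percent growth (0 = no net growth; negative = cell death). Active: <10.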 Calls of active or inactive are those of the source.

In the assay the test system is HL-60(TB) leukemia. Briefly: NCI-60 one-dose screen, 48 h (100 = growth as untreated, 0 = no growth, -100 = all killed). The settings on record: 10 µM unless noted.
`COc1cc(/C=C2\C(=O)Nc3ccc(Br)cc32)cc(OC)c1OC`: the growth was 73.5% (inactive). To `Oc1ccc(CN2CCC(N3CCOCC3)CC2)c2cccnc12` belongs 34.4% (inactive); to `COc1ccccc1N1C(=N)S/C(=C\c2ccc(OCc3ccccc3F)cc2)C1=O`, 112% (inactive); to `C#CCOc1cccc(-c2ncnc3cc(NC(=O)CCl)ccc23)c1`, -29.7% (active). In the case of `CNc1nc2ncc(-c3c(C)noc3C)cc2n1Cc1ccccc1` it was 8.97% (active); in that of `CNCCNc1nc2ccccc2c2c(=O)c3cccc(C)c3sc12`, -39.8% (active); in that of `CCC(C)CC(N)O` (stereo not given), 120% (inactive). On to `CCN1C(=O)N(CC)C2NC(SC)=NC21` (stereo not given), for which the growth was 103% (inactive). To `C#C[C@]1(O)CC[C@H]2[C@@H]3CC=C4c5nc(N)sc5CC[C@]4(C)[C@H]3CC[C@@]21C` belongs 87.5% (inactive).

Turning to `COC1=CC(c2ccc[nH]2)=N/C1=C\c1[nH]c(C)c(CC(=O)OCc2ccccc2)c1CCC(=O)OCc1ccccc1`, the growth was -31.1% (active).

Turning to `NC(N)=N/N=C/CO`, the growth was 102% (inactive).

As to `CN1CSC(=S)N(Cc2ccccc2)C1`, the growth is 79.8% (inactive).

For the molecule `COc1ccccc1CNc1nc(N)nc2[nH]c3ccc(O)cc3c12`, the growth is 34.3% (inactive). As to `COc1cccc2c1C(=O)c1c(O)c3c(c(O)c1C2=O)C[C@](O)(C(=O)CO)C[C@H]3O[C@@H]1C[C@@H](NC(=O)CCCCCN(C)C2(c3ccc(F)cc3)CC3CCC2C3)[C@H](O)[C@@H](C)O1` (stereo not given in full), the growth was 84.9% (inactive).

For `CCc1ccc(-c2nnc(COc3ccc(-c4nc5ccc(C)cc5[nH]4)cc3OC)o2)cc1`, the growth is 6.14% (active).
